Our source for the Inhibition values is ChEMBL document CHEMBL1157539, “Thousands of chemical starting points for antimalarial lead identification” (Nature, 2010).

Molecules are shown by their SMILES. Several values for one entry are separate records, joined by “and”; a condition that tells them apart may be missing. Identical values can stand only once.

Common to all, as to format: functional
Assay [1] has as its system Plasmodium falciparum. Description: GSK_TCMDC: Inhibition of Plasmodium falciparum 3D7 in whole red blood cells, using parasite LDH activity as an index of growth. Test compounds present at 2uM.
The test system of assay [2] is Plasmodium falciparum. In words: GSK_TCMDC: Inhibition of Plasmodium falciparum Dd2 in whole red blood cells, using parasite LDH activity as an index of growth. Test compounds present at 2uM.
For the next assay, the system named is HepG2. Description: GSK_TCMDC: Percent inhibition of human HepG2 cell line. Test compounds present at 10uM.

`Cl.O=C1c2ccccc2CN1CCCN1CCC(Oc2ccc(F)cc2)CC1`: the values for the Inhibition with Plasmodium falciparum [1], in the assay with Plasmodium falciparum [2] and in the assay on HepG2 were 97%, 1% and 14%, respectively.
On the same counts, the results for `COc1ccc(NC(=O)NC2CCN(CCCCCNC(=O)/C=C/c3ccc(Cl)c(Cl)c3)CC2)cc1` are 96%, 1% and 5%.
As to `NC1=Nc2ccc(Cl)cc2C1(O)c1ccccc1` (stereo not drawn), the Inhibition in the assay on Plasmodium falciparum [1] amounted to 100%; with Plasmodium falciparum [2], 51%; in the assay with HepG2, 0%.
`Cn1cnc2c(SCc3ccccc3OCc3ccccc3)ncnc21`: the results for the Inhibition in the assay with Plasmodium falciparum [1], in the assay on Plasmodium falciparum [2] and with HepG2 were 86%, 34% and 6%, respectively.
`CC(C)[C@H](NC(=O)c1c(F)cccc1F)C(=O)Nc1ccc(Cc2nc3ccccc3s2)cc1`: the figures for the Inhibition in the assay with Plasmodium falciparum [1], with Plasmodium falciparum [2] and with HepG2 were 82%, 72% and 3%, respectively.
The like results for `CC(CN(C)C)C(=O)Nc1ccc(-c2ccc(-c3nc4cc(F)ccc4[nH]3)cc2)cc1` (stereo not drawn) were, in that order, 100%, 95% and 14%.
For `COc1ccc(NC(=O)[C@H](Cc2ccccc2)Nc2cc(C)nc(NCc3ccccc3C)n2)cc1.O=C(O)C(F)(F)F`, the Inhibition was found to be 100% in the assay on Plasmodium falciparum [1], 71% in the assay on Plasmodium falciparum [2] and 16% in the assay on HepG2.
`Cc1cccc2nc(-c3cccc(-c4cccc(NC(=O)C(C)CN(C)C)c4)c3)[nH]c12` (stereo not drawn): the Inhibition in the assay with Plasmodium falciparum [1] came out at 100%; with Plasmodium falciparum [2], 97%; in the assay on HepG2, 16%.
As to `COc1cccc2cc(C(=O)N[C@@H](CC(C)C)C(=O)N[C@H](/C=N/NC(=O)c3ccccc3)Cc3c[nH]cn3)oc12`, the Inhibition came to 99% in the assay with Plasmodium falciparum [1], 90% in the assay on Plasmodium falciparum [2] and 3% in the assay on HepG2.
On to `COc1cc(C(=O)NC2CCN(Cc3ccccc3)CC2)ccc1-c1nc2cc(Cl)c(Cl)cc2[nH]1`, for which the Inhibition was found to be 100% in the assay with Plasmodium falciparum [1], 100% in the assay on Plasmodium falciparum [2] and 14% in the assay with HepG2.
Take `Cc1cccc2c1NC(=O)/C2=N/NC(=S)N(C)C`: the Inhibition with Plasmodium falciparum [1] was 96%; in the assay with Plasmodium falciparum [2] it was 59%; with HepG2 it was 48%.
On the same counts, the results for `O=C(O)C(F)(F)F.c1cncc(CCNCc2ccc(-c3cccc(-c4nc5ccccc5[nH]4)c3)cc2)c1` are 100%, 99% and 39%.
As to `O=C(COc1ccc(F)cc1)NC1CCN(c2ccnc3cc(Cl)ccc23)C1.O=C(O)C(F)(F)F` (stereo not drawn), the Inhibition amounted to 100% in the assay with Plasmodium falciparum [1], 100% in the assay with Plasmodium falciparum [2] and 24% with HepG2.
As for `Cc1ccc(C)c(NC(=O)Nc2ccc(C)c(-c3ccc(C(=O)Nc4ccncc4)cc3)c2)c1`, the Inhibition in the assay on Plasmodium falciparum [1] turned out to be 98%; in the assay on Plasmodium falciparum [2], 59%; in the assay with HepG2 it was 46%.
With `CS(=O)(=O)Cc1ccc(Nc2nccc(-c3c(-c4cccc(NC(=O)c5c(F)cccc5F)c4)nn4ncccc34)n2)cc1`, the results for the Inhibition in the assay with Plasmodium falciparum [1], in the assay with Plasmodium falciparum [2] and with HepG2 were 97%, 93% and 86%, respectively.
In the case of `CC1CN(c2cnn(Cc3cccc(NC(=O)Nc4ccc(F)cc4[N+](=O)[O-])c3)c(=O)c2Cl)CC(C)N1.O=C(O)C(F)(F)F` (stereo not drawn), the values for the Inhibition in the assay on Plasmodium falciparum [1], with Plasmodium falciparum [2] and in the assay on HepG2 were 91%, 13% and 7%, respectively.
`Cc1nc(NC(=N)N)nc2cc3c(cc12)CCC3.Cl`: the Inhibition with Plasmodium falciparum [1] came to 90%; in the assay with Plasmodium falciparum [2] it was 58%; with HepG2 it was 17%.
In the case of `COc1ccc2nccc([C@@H](O)CN3CCC(NCc4nc5c(cc4Cl)SCC(=O)N5)C(F)C3)c2c1.Cl` (stereo partly drawn), the Inhibition with Plasmodium falciparum [1] was 94% and 99%; with Plasmodium falciparum [2], 94% and 100%; in the assay on HepG2, 20% and 10%.
As for `OCCn1c(CNCCCNc2nc3ccccc3[nH]2)cc2c(Cl)cc(Cl)cc21`, the values for the Inhibition in the assay with Plasmodium falciparum [1], with Plasmodium falciparum [2] and in the assay with HepG2 were 95%, 0% and 29%, respectively.
For the molecule `CC1CNC(c2cccc(NC(=O)Nc3cccc(C4=NC(C)CN4)c3)c2)=N1.Cl` (stereo not drawn), the Inhibition came out at 94% in the assay on Plasmodium falciparum [1], 98% in the assay on Plasmodium falciparum [2] and 7% in the assay on HepG2.
The like results for `O=[N+]([O-])c1ccc(N/C(=N\c2ccccc2Br)NCCOc2ccccc2)c(O)c1` were, in that order, 88%, 70% and 6%.
The like results for `COc1ccc(Nc2nccc(N3CCC(NC(=O)Nc4cccc(OC)c4)C3)n2)cc1` (stereo not drawn) were, in that order, 99%, 48% and 23%.
As to `CS(=O)(=O)c1ccc(CNCc2cccc(-c3cccc(-c4nc5ccccc5[nH]4)c3)c2)cc1.O=C(O)C(F)(F)F`, the figures for the Inhibition in the assay with Plasmodium falciparum [1], in the assay on Plasmodium falciparum [2] and with HepG2 were 100%, 47% and 3%, respectively.
Take `CC1(C)C=C(c2ccncc2)c2cc(Cl)ccc2O1.Cl`: the Inhibition is given as 97% in the assay on Plasmodium falciparum [1], 22% with Plasmodium falciparum [2] and 0% with HepG2.
In the case of `CCCC(CCC)n1ccc2c3c(N)nc(N)nc3ccc21.Cl`, the values for the Inhibition in the assay with Plasmodium falciparum [1], in the assay on Plasmodium falciparum [2] and in the assay on HepG2 were 98%, 97% and 66%, respectively.
On the same counts, the results for `COc1ccccc1N1CCN(c2cccc(F)c2C#N)CC1` are 85%, 59% and 0%.
`O=C(O)C(F)(F)F.S=C(Nc1cccc(Cl)c1)NC1CCN(c2ccnc3cc(Cl)ccc23)C1` (stereo not drawn): the Inhibition with Plasmodium falciparum [1] was found to be 100%; with Plasmodium falciparum [2] it was 89%; with HepG2, 16%.
Take `Cc1sc(CNCCCNc2cc(=O)c3ccccc3[nH]2)cc1Br`: the values for the Inhibition in the assay on Plasmodium falciparum [1], in the assay on Plasmodium falciparum [2] and with HepG2 were 100%, 83% and 12%, respectively.
The like results for `Cn1cncc1-c1cc2c(Nc3ccc(OCc4ccccc4)cc3)ncnc2cn1` were, in that order, 99%, 75% and 0%.
With `Cl.O=C(NCc1ccc(C(=O)N2CCC(N3CCCCC3)CC2)cc1)c1cc(-c2cccc(C(F)(F)F)c2)ccc1O`, the figures for the Inhibition with Plasmodium falciparum [1], in the assay on Plasmodium falciparum [2] and in the assay with HepG2 were 100%, 58% and 0%, respectively.
In the case of `N#Cc1ccc(N/C(=N\c2cccc(Cl)c2Cl)NCc2ccc(Cl)cc2Cl)c(O)c1`, the Inhibition with Plasmodium falciparum [1] turned out to be 97%; in the assay with Plasmodium falciparum [2], 75%; with HepG2, 3%.
